The record followed here is PubChem BioAssay (NCI).

“And” between values parts separate entries of the source, which are not always exact repeats. Equal values may be shown once. Compounds without any hit were thinned out: in the full panel of roughly 83,000, 20% have a hit.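 Treatment: one concentration, 48 hours, 96-well format. Scoring: percent growth, with anything below 10 considered active.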 The source made the active and inactive calls.

The first assay concerns BT-549 breast. As to the kind of experiment: NCI-60 one-dose screen, 48 h (100 = growth as untreated, 0 = no growth, -100 = all killed). To be noted: 4.75 µM. The method, then: Growth inhibition of the BT-549 human tumor cell line is measured as a screen for anti-cancer activity. Cells are grown in 96 well plates and exposed to the test compound for 48 hours. Compounds are tested at a single concentration, which is 10^-5 M for most compounds. The reported endpoint is percent growth (GI% or GIPRCNT), where numbers from 0 - 100% represent growth inhibition, and numbers from -100% - 0 represent cell death. For example, a value of 40 represents 60% growth inhibition. A value of 0 means no net growth occurred over the course of the experiment. A value of -40 indicates 40% of cells at the beginning of the experiment died by the end of the experiment. A value of -100 means all cells are dead at the end of the experiment.
NCI-60 Human Tumor Cell Lines Screen was performed using the standard one-dose NCI protocol, which is described in more detail at https://dtp.cancer.gov/discovery_development/nci-60/default.htm.
Compounds with GIPRCNT values below 10 were considered active. Activity score was based on GIPRCNT using the following formula: […]
Score is 0 for GIPRCNT values of 100 or above, 50 for GIPRCNT values of 0, and 100 for GIPRCNT values of -100.
In the case of `CC(=O)OCC1OC([S-])C(OC(C)=O)C(OC(C)=O)C1OC(C)=O.[Au+].c1ccc(CN2[CH-]N(Cc3ccccc3)C(c3ccccc3)=C2c2ccccc2)cc1`, the growth is 7.95% (active).

Staying with this assay, now noted: 10 µM.
`CC(=O)OCC1OC([S-])C(OC(C)=O)C(OC(C)=O)C1OC(C)=O.[Au+].c1ccc(CN2[CH-]N(Cc3ccccc3)C(c3ccccc3)=C2c2ccccc2)cc1`: the growth was 12.6% (inactive).

The assay is the same for the next values; noted with them: 10 µM unless noted.
As for `CC[C@H](C)[C@H](NC(=O)CN(C)C)C(=O)N(C)[C@H](C[C@@H](OC(C)=O)c1nc(C(=O)NC23CC(C(=O)OC)(C2)C3)cs1)C(C)C`, the growth is 14.2% (inactive).
Still for that read-out and setting: as for `CC12CCC3C(CCC4CC(O)CCC43C)C1CCC2=O` (stereo not given), the figure is 113% (inactive); as for `Nc1ccc(S(=O)(=O)F)cc1`, 104% (inactive).
For `O=C(O)c1cc([N+](=O)[O-])cc([N+](=O)[O-])c1`, the growth is 94.3% (inactive).
In the case of `CCOC(=O)c1ccccc1C(=O)OCC`, the growth was 95.6% (inactive).
The same measure, in the same setting: as for `CCCCCCCCCCCCCCCC[N+](C)(C)C`, the figure is -76% (active) and -41.5% (active).
For the compound `C/C(=C\c1ccn(-c2ccc(N)cc2F)n1)[C@@H]1C[C@@H]2O[C@]2(C)CCC[C@H](C)[C@H](O)[C@@H](C)C(=O)C(C)(C)[C@@H](O)CC(=O)O1`, the growth is 19.7% (inactive).
Still for that read-out and setting: as for `CCCCCCCCCCCCCCCCCCn1cc[n+](C)c1`, the figure is -55.6% (active) and -55% (active); as for `Cc1cc(N(CCCl)CCCl)ccc1C=Nc1ccc(-c2csc(-c3ccccc3)n2)cc1`, 67.2% (inactive); as for `C[C@]12CCc3sc(Nc4ccc(F)cc4)nc3C1=CC[C@@H]1[C@@H]2CC[C@]2(C)C(=O)CC[C@@H]12`, 43.8% (inactive).
As to `COc1ccn(C)c(=O)c1C#N`, the growth is 103% (inactive).
On the same count and under the same terms, as for `Clc1ccc(COC(Cn2ccnc2)c2ccc(Cl)cc2Cl)c(Cl)c1` (stereo not given), the figure is 51.8% (inactive) and 40.9% (inactive); as for `C[C@@]12CCCc3coc(c31)C(=O)c1cc3c(cc12)C(=O)C1=C(NCCS1(=O)=O)C3=O`, -51.7% (active).
Still for that read-out and setting: as for `Oc1ccccc1C=NCCN=Cc1ccccc1O.[Fe]`, the figure is 110% (inactive).
For `C=CC1CN2CCC1CC2C(O)c1ccnc2ccccc12` (stereo not given), the growth was 181% (inactive).
As to `C[N+]1(C)CCCC1c1cccnc1` (stereo not given), the growth was 85.3% (inactive).
Still for that read-out and setting: as for `C/C(=C(\c1ccc(OCCN2CCOCC2)cc1)c1ccc(OC(=O)Cc2ccccc2)cc1)c1ccc(Cl)cc1`, the figure is 91.1% (inactive); as for `O=[N+]([O-])c1cc(Cl)c(Cl)cc1Cl`, 121% (inactive) and 119% (inactive).
Same read-out and setting: as for `CC1(C)CN=C(NN=C(/C=C/c2ccc(C(F)(F)F)cc2)/C=C/c2ccc(C(F)(F)F)cc2)NC1`, the figure is -16.8% (active); as for `CCOC(=O)C1C(C=C(C)C)C1(C)C` (stereo not given), 104% (inactive).
Consider `CC[C@H](C)[C@H](NC(=O)[C@H]1CCCCN1C)C(=O)N(C)[C@H](C[C@@H](OC(C)=O)c1cccc(C(=O)N[C@@H](Cc2ccccc2)C[C@H](C)C(=O)OC)n1)C(C)C`, for which the growth is -22.5% (active).
Still for that read-out and setting: as for `COC(=O)CCP(CCC(=O)OC)c1ccccc1`, the figure is 90% (inactive).
Still for that read-out and setting: under `CCC1(CCSC#N)C(=O)NC(=O)NC1=O` stands 95.3% (inactive).
In the case of `CCC(Br)(CC)C(=O)NC(N)=O`, the growth was 108% (inactive).
The same measure, in the same setting: under `N#CCc1ccc(CC#N)cc1` stands 95.9% (inactive); under `c1ccc2c(c1)sc1ccccc12`, 96.7% (inactive).
`O=C1NC(=O)C(=Cc2ccccc2)C(=O)N1`: the growth was 106% (inactive) and 116% (inactive).
The same measure, in the same setting: under `COC(=O)C1=CCCN(C)C1` stands 97.7% (inactive); under `O=[N+]([O-])c1cc(Br)c(O)c(Br)c1`, 121% (inactive); under `C#COc1cccc(Nc2ncnc3cc(NC(=O)CF)ccc23)c1`, 28% [6.25 µM] (inactive).
Same read-out and setting: under `Cc1nnc([S-])o1.[Au+].c1ccc([PH+](c2ccccc2)c2ccccc2)cc1` stands 34.1% (inactive); under `C=CC[PH+](c1ccccc1)c1ccccc1.C=CC[PH+](c1ccccc1)c1ccccc1.[Pt+2].[S-]c1nc2ccccc2[nH]1.[S-]c1nc2ccccc2[nH]1`, -28.1% (active); under `COc1ccc(/C=C(/C)[N+](=O)[O-])cc1OC`, 60.2% (inactive).
`Cc1cc[c-]cc1.Fc1c[c-]c(-c2ccccn2)c(F)c1.[Pt+2].c1ccc([PH+](c2ccccc2)c2ccccn2)cc1`: the growth was 63.2% (inactive).
Still for that read-out and setting: as for `O=C1C=C(N2CC2)c2ccccc2C1=O`, the figure is 71.5% (inactive); as for `CC(=O)Nc1nc2c(s1)C1=CC[C@H]3[C@@H]4CC[C@H](OC(C)=O)[C@@]4(C)CC[C@@H]3[C@@]1(C)CC2`, 39.2% (inactive).
For the compound `OCCN=Cc1c[nH]c2ccccc12`, the growth is 107% (inactive).
On to `c1ccc2c(c1)O[As](O[As]1Oc3ccccc3O1)O2`, for which the growth was 17.6% (inactive).
